Measurements as given in PubChem BioAssay (EPA / NIEHS).
Records with an inconclusive call do not appear. Where a structure was tested more than once in an assay, its records may differ in their call. Calls of active or inactive are those of the source. Rule for the calls: active = hit-call score of the fitted dose curve at least 0.9, where 1 is the maximum; inconclusive = response in the unintended direction; inactive = score below 0.9.

Legend:
[1] = TOX21_p53_BLA_p2_viability: Viability Assessment in the Tox21 HCT-116 p53 Agonism Beta-lactamase Assay, Phase 2 (AID 2283591);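 note: compound exposure lasted 16 h at 37 °C; actives lower the ATP signal meaning cytotoxicity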
How it was run: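 HCT-116 p53-bla cells (4000/well) rested 5 h at 37C, then received compounds in DMSO (217-fold dilution) for 16 h at 37C, 5% CO2. After the CCF4 read, CellTiter-Glo was added; ATP luminescence was read after 30 min at room temperature.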

[2] = target: Cellular tumor antigen p53 (Homo sapiens) (UniProt P04637); assay: TOX21_p53_BLA_p2_ratio: Tox21 HCT-116 p53 Agonism Beta-lactamase Assay, Ratio, Phase 2 (AID 2283592)
How it was run: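 In this cell-based reporter format, HCT116 cells were dosed with chemicals delivered from DMSO by 217-fold dilution and incubated 16 h at 37C. Emission at 460 and 530 nm after 2 h CCF4-AM loading provided the ratio, fitted upward versus DMSO.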

[3] = TOX21_p53_BLA_p3_viability: Viability Assessment in the Tox21 HCT-116 p53 Agonism Beta-lactamase Assay, Phase 3 (AID 2283593);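 note: cells exposed to compound for 16 h before reading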
How it was run: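 HCT-116 cells (4000/well) rested 5 h at 37C, then got DMSO compounds by pin tool (217-fold dilution) for 16 h at 37C, 5% CO2. After the bla read, CellTiter-Glo was added and luminescence read at 30 min, room temperature.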

[4] = target: Cellular tumor antigen p53 (Homo sapiens) (UniProt P04637); assay: TOX21_p53_BLA_p3_ratio: Tox21 HCT-116 p53 Agonism Beta-lactamase Assay, Ratio, Phase 3 (AID 2283596)
How it was run: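 HCT116 p53-bla cells (4000/well) given compound in DMSO (217-fold dilution) after 5 h, incubated 16 h at 37C. CCF4-AM substrate 2 h at room temperature; 460/530 nm emission ratio, gain fitted against DMSO.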

[5] = TOX21_p53_BLA_p4_viability: Viability Assessment in the Tox21 HCT-116 p53 Agonism Beta-lactamase Assay, Phase 4 (AID 2283597);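 note: hits lower the luminescence signal meaning cytotoxicity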
How it was run: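 We seeded HCT116 p53 reporter cells at 4000/well and waited 5 h. We then added compounds in DMSO at a 217-fold dilution and incubated for 16 h. Viability was read as CellTiter-Glo luminescence after 30 min at RT.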

[6] = target: Cellular tumor antigen p53 (Homo sapiens) (UniProt P04637); assay: TOX21_p53_BLA_p5_ratio: Tox21 HCT-116 p53 Agonism Beta-lactamase Assay, Ratio, Phase 5 (AID 2283599)
How it was run: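 HCT-116 cells carrying a p53-inducible beta-lactamase reporter were seeded at 4000 cells/well and dosed after 5 h with compound in DMSO (217-fold dilution). After 16 h at 37C, CCF4-AM substrate was added for 2 h, and the 460/530 nm emission ratio was scored as gain-of-signal versus DMSO.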

[7] = TOX21_p53_BLA_p5_viability: Viability Assessment in the Tox21 HCT-116 p53 Agonism Beta-lactamase Assay, Phase 5 (AID 2283600)
How it was run: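 Compounds, pinned from DMSO at 217-fold dilution, were left on the cells for 16 h. The viability endpoint was ATP content measured by CellTiter-Glo luminescence, where falling signal reflects cytotoxicity.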

[8] = target: Cellular tumor antigen p53 (Homo sapiens) (UniProt P04637); assay: TOX21_p53_BLA_p4_ratio: Tox21 HCT-116 p53 Agonism Beta-lactamase Assay, Ratio, Phase 4 (AID 2283601)
How it was run: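 HCT116 cells carrying an inducible beta-lactamase reporter were plated at 4000 cells/well, rested 5 h, then exposed to compounds in DMSO (217-fold dilution) for 16 h at 37C. CCF4-AM substrate was loaded 2 h at room temperature; 460/530 nm emission ratio scored gain-of-signal versus DMSO.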

Measured: AC50

Cellular tumor antigen p53 (Homo sapiens), sequence (P04637 whole entry, looked up): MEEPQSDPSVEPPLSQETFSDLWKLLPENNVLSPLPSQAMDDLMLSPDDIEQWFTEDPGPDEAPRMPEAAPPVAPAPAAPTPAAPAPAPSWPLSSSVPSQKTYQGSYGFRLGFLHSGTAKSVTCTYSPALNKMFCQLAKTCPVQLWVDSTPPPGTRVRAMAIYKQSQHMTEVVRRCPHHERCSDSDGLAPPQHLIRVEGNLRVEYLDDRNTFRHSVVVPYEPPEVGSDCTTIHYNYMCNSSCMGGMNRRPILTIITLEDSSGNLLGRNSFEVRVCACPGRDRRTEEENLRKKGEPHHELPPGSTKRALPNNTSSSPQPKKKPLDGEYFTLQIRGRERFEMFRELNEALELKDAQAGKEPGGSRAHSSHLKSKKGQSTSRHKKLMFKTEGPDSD

Clc1ccc(CCC(Cn2ccnc2)Sc2c(Cl)cccc2Cl)cc1 (stereo not drawn)
inactive: [1] | [2] | [3] | [5] | [6] | [7] | [8]
active: [4] 15.9 µM

CCOC(=O)NC(C)(C)Cc1ccc(Cl)cc1
inactive: [1] | [2] | [3] | [4] | [5] | [6] | [7] | [8]

C#C[C@]1(OC(=O)CCCCCC)CC[C@H]2[C@@H]3CCC4=CC(=O)CC[C@@H]4[C@H]3CC[C@@]21C
inactive: [2] | [4] | [5] | [6] | [7] | [8]
active: [1] 8.02 µM | [3] 23 µM

O=[N+]([O-])c1ccccc1CCl
inactive: [1] | [2] | [3] | [4] | [5] | [6] | [7] | [8]

O=C(Cl)CCl
inactive: [1] | [2] | [3] | [4] | [5] | [6] | [7] | [8]

CN[C@@]1(c2ccccc2Cl)CCCCC1=O
inactive: [1] | [2] | [3] | [4] | [5] | [6] | [7] | [8]

CC(=O)O[C@H]1C[C@H](O[C@H]2[C@@H](O)C[C@H](O[C@H]3[C@@H](O)C[C@H](O[C@H]4CC[C@@]5(C)[C@H](CC[C@@H]6[C@@H]5C[C@@H](O)[C@]5(C)[C@@H](C7=CC(=O)OC7)CC[C@]65O)C4)O[C@@H]3C)O[C@@H]2C)O[C@H](C)[C@H]1O[C@@H]1O[C@H](CO)[C@@H](O)[C@H](O)[C@H]1O
inactive: [2] | [4] | [6] | [8]
active: [1] 0.109 µM | [3] 0.0857 µM | [5] 0.121 µM | [7] 0.0758 µM

CCCCCCC(=O)CCCCCC/C=C/C[C@@H](O)[C@H](O)[C@@](N)(CO)C(=O)O
inactive: [1] | [2] | [3] | [4] | [5] | [6] | [7]

CCC(C)(S(=O)(=O)CC)S(=O)(=O)CC
inactive: [1] | [2] | [3] | [4] | [5] | [6] | [7] | [8]

Cc1nnc2n1-c1sc(CCc3ccc(CC(C)C)cc3)cc1C(c1ccccc1Cl)=NC2C (stereo not drawn)
active: [1] 23 µM | [2] 31 µM | [3] 29 µM | [4] 27.4 µM | [5] 24.8 µM | [6] 39.8 µM | [7] 23 µM | [8] 42.2 µM

CC(C)[C@@]1(NC(=O)[C@@H]2C[C@@H]3c4cccc5[nH]cc(c45)C[C@H]3N(C)C2)O[C@@]2(O)[C@@H]3CCCN3C(=O)[C@H](Cc3ccccc3)N2C1=O
inactive: [1] | [2] | [3] | [4] | [5] | [6] | [7] | [8]
active: [5] 33.9 µM

O=C(O)CC[N+](=O)[O-]
inactive: [1] | [2] | [3] | [4] | [5] | [6] | [7] | [8]

CCC1(c2cnc[nH]2)Cc2ccccc2C1
inactive: [1] | [2] | [3] | [4] | [5] | [6] | [7] | [8]

c1ccoc1
inactive: [1] | [2] | [3] | [4] | [5] | [6] | [7]

COC(=O)c1cncn1C(C)c1ccccc1 (stereo not drawn)
inactive: [1] | [2] | [3] | [4] | [5]

CC(Cl)C(=O)O (stereo not drawn)
inactive: [1] | [2] | [3] | [4] | [5] | [6] | [7]

CO[C@]12CC[C@@]3(C[C@@H]1[C@](C)(O)C(C)(C)C)[C@H]1Cc4ccc(O)c5c4[C@@]3(CCN1CC1CC1)[C@H]2O5
active: [1] 75 µM | [3] 70.3 µM | [4] 86.6 µM | [5] 60.6 µM
inactive: [2] | [6]

O=C(O)C(Cl)Br (stereo not drawn)
inactive: [1] | [2] | [3] | [4] | [5] | [6] | [7] | [8]

C[C@@H]1CC[C@H]2[C@@H](C)C(=O)O[C@@H]3O[C@@]4(C)CC[C@@H]1[C@]32OO4
inactive: [1] | [2] | [3] | [4] | [5] | [6] | [7]

O=C1c2ccccc2C(=O)C1C(=O)C(c1ccccc1)c1ccccc1
inactive: [1] | [3] | [4] | [6] | [7]
active: [2] 37.1 µM | [5] 44 µM

CC(C)N(C(=O)SCC(Cl)=CCl)C(C)C
inactive: [1] | [2] | [3] | [4] | [5] | [6] | [7]

C#CCN1CC(=O)N(COC(=O)C2C(C=C(C)C)C2(C)C)C1=O (stereo not drawn)
inactive: [1] | [2] | [3] | [4] | [5]
